# The other results are listed elsewhere or left out. How many sequences the whole screen found active is unknown.
# B1: HC1524 (peptide)
# chain: CAGLQDCTMLAGNASASA
# B2: HC1957 (peptide)
# chain: CASCTTPCSGAGNASASA
# B3: HC1500 (peptide)
# chain: CARLYVGGPLAGNASASA
# B4: HC1374 (peptide)
# chain: CATGALVTPCAGNASASA
# B5: HC1385 (peptide)
# chain: CASLLRHHNLAGNASASA
# B6: FS-1633 (peptide)
# chain: CAICQRVKRVAGNASASA
# B7: HC861 (peptide)
# chain: CADELAAKLVAGNASASA
# B8: FS-188 (peptide)
# chain: CARLLRHKRMAGNASASA
# B9: FS-256 (peptide)
# chain: CAIQARAKRVAGNASASA
# B10: FS-112 (peptide)
# chain: CAYSHRWKRNAGNASASA
# B11: FS-148 (peptide)
# chain: CAVDIRLKRVAGNASASA
# B12: FS-53 (peptide)
# chain: CALNERLKRVAGNASASA
# B13: HC1531 (peptide)
# chain: CAVVICESAGAGNASASA
# B14: HC2221 (peptide)
# chain: CAEVVTSNWVAGNASASA
# B15: HC805 (peptide)
# chain: CASPITYSTYAGNASASA
# B16: HC876 (peptide)
# chain: CADVVVVATDAGNASASA
# B17: HC1487 (peptide)
# chain: CAIRTEEAIYAGNASASA
# B18: HC649 (peptide)
# chain: CASQMETKLIAGNASASA
# B19: HC449 (peptide)
# chain: CANTLHCPTDAGNASASA
# B20: FS-1631 (peptide)
# chain: CAHLERHKRVAGNASASA
# B21: FS-903 (peptide)
# chain: CAYSHRHKRVAGNASASA
# B22: FS-817 (peptide)
# chain: CALAWRSGRVAGNASASA
# B23: HC1235 (peptide)
# chain: CAVGLHEYPVAGNASASA
# B24: HC2050 (peptide)
# chain: CAVVCCSVSYAGNASASA
# B25: HC1763 (peptide)
# chain: CAMEECSQHAAGNASASA
# B26: HC1721 (peptide)
# chain: CAMENCSQHLAGNASASA
# B27: HC1847 (peptide)
# chain: CATFPCSGSWAGNASASA
# B28: HC948 (peptide)
# chain: CAQTKQSGENAGNASASA
# B29: FS-1984 (peptide)
# chain: CAIGKRSVEYAGNASASA
# B30: FS-2631 (peptide)
# chain: CALQKRSSRHAGNASASA
# B31: FS-1768 (peptide)
# chain: CARQKRILVNAGNASASA
# B32: HC1008 (peptide)
# chain: CAIPDREVLYAGNASASA
# B33: FS-2323 (peptide)
# chain: CAYPKRSSEVAGNASASA
# B34: FS-2591 (peptide)
# chain: CARQYRSAYYAGNASASA
# B35: FS-1966 (peptide)
# chain: CARQKRSDLYAGNASASA
# B36: FS-2246 (peptide)
# chain: CADQKRSLESAGNASASA
# B37: FS-3038 (peptide)
# chain: CARQKRSVENAGNASASA
# B38: HC295 (peptide)
# chain: CAATLCSALYAGNASASA
# B39: HC1474 (peptide)
# chain: CAAWKSKKTPAGNASASA
# B40: HC685 (peptide)
# chain: CAGRDKNQVEAGNASASA
# B41: HC588 (peptide)
# chain: CAAQLHVWIPAGNASASA
# B42: HC659 (peptide)
# chain: CAINGLPVSAAGNASASA
# B43: HC1363 (peptide)
# chain: CAWSTVSSEAAGNASASA
# B44: FS-2361 (peptide)
# chain: CARQKRIHSAAGNASASA
# B45: FS-2170 (peptide)
# chain: CARQKRSVSIAGNASASA
# B46: FS-3037 (peptide)
# chain: CARQKRSSEAAGNASASA
# Molecular target: furin, P09958
# Assay: furin cleavage Z-score vs untreated control; higher = more cleavage, active = 3.5 or more, inactive = 1 or less, 8 variable residues between constant flanks
# Summary of the method: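 The cleavage Z-score is the log read count relative to furin-free reactions, lowess-adjusted and scaled by median absolute deviation. Counts came from sequencing DNA released from bead-bound 8-mer peptide–cDNA fusions after digestion with purified furin for 7.5, 15 or 30 min.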
# 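Further: purified furin at 1:10 enzyme:substrate in 50 mM HEPES pH 7.5.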
# Sequence of furin, P09958 (P09958 whole entry): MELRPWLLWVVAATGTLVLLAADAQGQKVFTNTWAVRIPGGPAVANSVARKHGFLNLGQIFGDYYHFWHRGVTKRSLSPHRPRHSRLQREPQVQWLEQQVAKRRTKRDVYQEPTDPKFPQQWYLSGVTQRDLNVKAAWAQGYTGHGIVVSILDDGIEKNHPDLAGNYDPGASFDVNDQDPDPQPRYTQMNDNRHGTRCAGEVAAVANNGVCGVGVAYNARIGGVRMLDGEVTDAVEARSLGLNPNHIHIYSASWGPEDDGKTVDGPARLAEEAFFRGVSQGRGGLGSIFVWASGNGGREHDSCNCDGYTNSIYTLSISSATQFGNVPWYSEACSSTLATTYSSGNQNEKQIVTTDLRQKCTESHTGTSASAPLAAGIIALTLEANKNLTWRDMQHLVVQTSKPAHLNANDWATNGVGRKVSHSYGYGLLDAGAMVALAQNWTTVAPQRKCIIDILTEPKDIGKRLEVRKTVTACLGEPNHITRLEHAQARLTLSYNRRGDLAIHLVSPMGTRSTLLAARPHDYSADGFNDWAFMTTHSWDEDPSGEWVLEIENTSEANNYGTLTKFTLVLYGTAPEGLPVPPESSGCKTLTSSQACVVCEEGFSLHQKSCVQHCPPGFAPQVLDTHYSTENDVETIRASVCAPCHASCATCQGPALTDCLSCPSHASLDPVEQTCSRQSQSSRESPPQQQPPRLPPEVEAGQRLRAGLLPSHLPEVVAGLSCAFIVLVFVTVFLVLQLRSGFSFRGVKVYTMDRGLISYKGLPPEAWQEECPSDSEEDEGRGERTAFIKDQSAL
Sequence,furin cleavage Z-score (7.5 min),furin cleavage Z-score (15 min),furin cleavage Z-score (30 min)
B1,1.18,0.431 (inactive),0.816 (inactive)
B2,0.117 (inactive),-0.946 (inactive),0.203 (inactive)
B3,-0.16 (inactive),0.662 (inactive),0.78 (inactive)
B4,1.46,-0.486 (inactive),-0.745 (inactive)
B5,-0.346 (inactive),0.336 (inactive),0.383 (inactive)
B6,0.73 (inactive),-0.331 (inactive),1.69
B7,-0.523 (inactive),0.896 (inactive),0.946 (inactive)
B8,8.79 (active),8.2 (active),6.11 (active)
B9,4.63 (active),3.93 (active),4.73 (active)
B10,7.46 (active),8.5 (active),7.17 (active)
B11,0.517 (inactive),1.34,1.54
B12,2.86,3.12,3.89 (active)
B13,0.204 (inactive),-0.473 (inactive),1.4
B14,-0.745 (inactive),-1.12 (inactive),-0.494 (inactive)
B15,0.448 (inactive),0.103 (inactive),-0.462 (inactive)
B16,-1.44 (inactive),-0.376 (inactive),-0.463 (inactive)
B17,-0.614 (inactive),-0.579 (inactive),-0.877 (inactive)
B18,1.65,0.44 (inactive),-0.0666 (inactive)
B19,-0.243 (inactive),-1.86 (inactive),-0.583 (inactive)
B20,7.08 (active),8.35 (active),8.68 (active)
B21,5.57 (active),7.12 (active),6.65 (active)
B22,-2.25 (inactive),-0.244 (inactive),0.218 (inactive)
B23,-0.411 (inactive),-0.271 (inactive),-1.96 (inactive)

Sequence,furin cleavage Z-score (7.5 min),furin cleavage Z-score (15 min),furin cleavage Z-score (30 min)
B24,-0.658 (inactive),-0.454 (inactive),-0.515 (inactive)
B25,-0.182 (inactive),-0.0436 (inactive),1.21
B26,0.959 (inactive),2.87,0.898 (inactive)
B27,-0.0484 (inactive),-0.806 (inactive),-1.82 (inactive)
B28,-0.725 (inactive),-1.67 (inactive),-1.53 (inactive)
B29,1.53,2.52,3.58 (active)
B30,5.41 (active),7.89 (active),8.89 (active)
B31,-0.183 (inactive),-1.46 (inactive),0.612 (inactive)
B32,-1.25 (inactive),-0.885 (inactive),-0.354 (inactive)
B33,-0.277 (inactive),-2 (inactive),0.081 (inactive)
B34,-0.594 (inactive),0.967 (inactive),2.18
B35,4.32 (active),5.36 (active),5.43 (active)
B36,-0.764 (inactive),-1.16 (inactive),-0.0942 (inactive)
B37,10.2 (active),9.71 (active),8.9 (active)
B38,1.6,-0.694 (inactive),0.385 (inactive)
B39,-0.115 (inactive),0.0818 (inactive),-0.362 (inactive)
B40,0.288 (inactive),-0.161 (inactive),-1.36 (inactive)
B41,-0.31 (inactive),-0.454 (inactive),-0.108 (inactive)
B42,-0.744 (inactive),-0.464 (inactive),-0.336 (inactive)
B43,1.2,-0.449 (inactive),0.19 (inactive)
B44,-1.05 (inactive),-0.069 (inactive),-0.712 (inactive)
B45,3.57 (active),5.04 (active),6.27 (active)
B46,9.89 (active),9.51 (active),6.34 (active)

# Reference: the supplement of paper PMC3545927
